# An excerpt weighted towards active compounds, which were near 21% of everything screened.
# Pf growth 96h = P. falciparum growth inhibition at 96 hours; 6.9% of 320,000 active; AID 504834; Potency, µM (top dose mostly 28.7 µM), for inactives: at the highest dose activity change, negative = inhibition, hits mostly inhibitors; P. falciparum luciferase reporter growth, 96 h; further: potency means the concentration at half of the fitted maximal effect; on the % scale 0 is the no-effect control and ±100 the full control effect
#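 96 h incubation, 37 C, 5% CO2, of luciferase-reporter P. falciparum-infected RBCs (2% hematocrit, 0.05% parasitemia final) with test compounds; endpoint luminescence.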
# Sm TGR block = blocks Schistosoma mansoni thioredoxin glutathione reductase; 3% of 360,000 active; purified TGR, DTNB reduction, TNB absorbance 405 nm; Potency, µM (titrated, usually from 114 µM), without a hit: top-dose activity change, negative = inhibition, most hits filed as inhibitors; AID 485364; Q962Y6; further: potency means the concentration at half of the fitted maximal effect; on the % scale 0 is the no-effect control and ±100 the full control effect; nearly all actives have a fitted effect of over 60% in size
#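 Kinetic colorimetric format: TGR-catalysed, NADPH-driven DTNB reduction monitored via TNB absorbance. Enzyme dispensed at 20 nM; compound exposure 15 min at room temperature before reaction start.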
# NS1 inh = influenza NS1 inhibition. Potency, µM (top dose mostly 46.1 µM), for inactives: at the top dose activity, positive = more growth. 0.4% of 270,000 active; calls by dose curve; further: potency means the concentration at half of the fitted maximal effect; actives are rising curves; nearly all actives have a fitted effect of over 50% in size
#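 OD600 was taken as the measure of yeast growth restored by compound in an NS1-expressing S. cerevisiae strain. Cells had been washed out of glucose medium and diluted 1:100 into galactose -URA medium, pH 6.0.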
# Cycloheximide cs = affects cycloheximide protein synthesis inhibition readout, counter-screen; cell reporter, cycloheximide protein synthesis inhibition counterscreen; 12% of 300,000 active; AID 2314; max response, %; in the data active means max response mostly above about 13%, no sharp cut-off; inactive means mostly below about 14%; further: read at 38.3 µM for the half of the compounds with a filed dose; 0% is about no effect
# Pf growth 48h = P. falciparum growth inhibition at 48 hours (one generation); P. falciparum luciferase growth in erythrocytes, 48 h; 5.9% of 310,000 active; Potency, µM (doses to about 28.7 µM), without a hit: top-dose activity change, negative = inhibition, hits mostly inhibitors; further: potency means the concentration at half of the fitted maximal effect; on the % scale 0 is the no-effect control and ±100 the full control effect
#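 In quantitative HTS format, infected erythrocytes bearing luciferase-reporter parasites were treated for a single generation at 37 C. Luminescence after adding detection reagent served as the growth measure.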
# Shiga inhibitor = inhibitors of Shiga toxin in Vero cells. inhibition, % at 38.7 µM. 9.2% of 290,000 active. Vero cells, Shiga toxin protein synthesis inhibition reporter; in the data active means inhibition mostly above about 28%, no sharp cut-off; inactive means mostly below about 43%; further: 0% is about no effect
# Active calls of the source: *; ? = inconclusive; / = not tested or not shown; [ ] = dose if it differs, or a comment. Unless noted, the call rests on the fitted dose curve; in most records, active means well fitted curve in the direction sought with a large enough effect; inconclusive means small, poorly fitted or top-dose-only effect, or another doubt; inactive means no such curve, though single readings can be large; an effect the other way counts as inactive or inconclusive.
SMILES,Pf growth 96h,Sm TGR block,NS1 inh,Cycloheximide cs,Pf growth 48h,Shiga inhibitor
COc1ccc(C2/C=C\CN(S(=O)(=O)c3cccc4cccnc34)CC(=O)N2Cc2ccc(F)cc2)cc1 (centres undefined),12µM*,-3%,?,5,?,-4
COC(=O)Cn1cc(/C=N/NC(=O)COc2cccc3cccnc23)c2ccccc21,3%,-11%,1%,2,-5%,-3
Cc1nn(-c2ccc(C(=O)NCC(c3ccco3)N3CCCC3)cc2)c(C)c1Cl (centres undefined),0.83µM*,-5%,/,/,?,/
c1ccc(OCCSc2nnnn2C2CCCCC2)cc1,-14%,?,-14%,30*,381%,95*
FC(F)(F)c1ccc(-c2nnc(-c3cccnc3)o2)cc1,4%,1%,-14%,-3,46%,-6
Fc1ccc(COc2cccc(CNCc3ccncc3)c2)cc1,?,/,0%,4,-5%,10
Cc1ccc(NC(=O)Cn2c(C)cc(C)c(C#N)c2=O)cc1F,/,3%,/,/,/,/
Cc1cccc(CC(=O)NC2CC(=O)N(c3ccccc3)C2)c1 (centres undefined),/,-3%,/,/,/,/
CCC(=O)C1=C(c2ccc(OC)c(OC)c2)N(C(=O)CC)n2c(CC)nnc2S1,/,?,/,5,/,-7
CC(=O)c1ccc(NC(=O)Nc2ccc3c(c2)nc(C)n3C)cc1,24%,4%[57.1 µM],-1%,34*,?,81*
CC1Oc2ccccc2N(CC(=O)N2CCCc3ccccc32)C1=O (centres undefined),9.3µM*,-30%,-11%,8,-21%,-4
CCOc1ccc(OCc2ccc(C(=O)OCc3ccccn3)o2)cc1,10µM*,-16%,-108%,63*,143%,143*
O=c1ccc2cc(S(=O)(=O)Nc3ccc(F)c(Cl)c3)ccc2[nH]1,/,-1%,/,/,/,/
COC(=O)c1ccccc1NC(=O)CN1CCC(NC(=O)c2ccccc2C)CC1,-16%,?,-22%,13,?,41
CN(CC(=O)N1CCN(Cc2ccccc2)CC1)S(=O)(=O)c1ccc(Br)cc1,31%,-5%,-24%,8,?,-15
Cc1ccc(-c2nc(CS(=O)CC(=O)NC3CC3)c(C)o2)cc1 (centres undefined),?,?,29%,-3,7%,8
COc1ccc(Nc2nc3c(C)cccc3cc2C#N)cc1,34%,-4%,-2%,-1,?,19
O=C(CCc1ccccc1)N=C1SC2CS(=O)(=O)CC2N1c1ccccc1F (centres undefined),47%,-7%,-2%,-1,?,16
CC(=O)NCc1ccc(S(=O)(=O)N2CCN(S(=O)(=O)c3ccc4ccccc4c3)CC2)cc1,0%,4%,/,/,5%,/
CCc1cccc(C)c1NS(=O)(=O)c1cc2[nH]c(=O)c(=O)[nH]c2cc1C,/,3%,/,/,/,/
C[C@H](CCC(=O)O)[C@H]1CC[C@@H]2[C@H]3[C@@H](C[C@@H](O)[C@]21C)[C@]1(C)CC[C@H](O)C[C@@H]1C[C@@H]3O,-17%,/,0%,/,-13%,/
COc1ccc(S(=O)(=O)Nc2ccccc2OC)cc1C,4%,?,-38%,-3,-4%,-8
CC(C)(C)Nc1nc(-c2ccc3c(c2)CCN3C(=O)C2CC2)cs1,6%,0%,-44%,43*,1%,98*
COc1ccc(NC(=O)CCN2C(=O)[C@@H]3[C@H](C2=O)[C@H]2C=C[C@@H]3C2)cc1,51%,-4%,1%,2,36%,33
CCOc1ccc2nc(NC(=O)c3ccccc3)sc2c1,/,8%,/,/,/,/
SMILES,Pf growth 96h,Sm TGR block,NS1 inh,Cycloheximide cs,Pf growth 48h,Shiga inhibitor
CCCCOc1cccc(C(=O)N(Cc2cccs2)c2ccc(OC)cc2)c1,/,0%,/,/,/,/
CCNc1nc(C)nc2c1oc1ccccc12,0.66µM*,-28%,-34%,2,24%,-4
Cc1cc(C)c(CN2CCN(Cc3ccc(C)o3)C(CCO)C2)c(-n2cccn2)c1 (centres undefined),?,?,0%,9,-17%,12
O=P(O)(O)OC[C@H]1O[C@](O)(COP(=O)(O)O)[C@@H](O)[C@@H]1O,15%,/,/,/,7%,/
CCCc1cc(=O)[nH]c(SCC(=O)N2CCN(S(=O)(=O)c3ccc(C)cc3)C2)n1,13µM*,-25%,?,-8,/,-13
COc1ccccc1NC(=O)Cc1csc(NC(=S)Nc2ccc(C)cc2)n1,10µM*,-30%,?,19,?,40
CCOC(=O)C1=C(C)C/C(=N\NC(=O)c2ccccc2O)CC1,?,?,-37%,23*,?,38
CC(=O)c1ccc(N2CCN(C(=O)c3cc4c(s3)CCCC4)CC2)cc1,-25%,0%,/,18*,0%[5.75 µM],71*
CCCOc1ccc(-c2nc(N3CCN(CC)CC3)c3ccccc3n2)cc1,12µM*,12%,-3%,14,10µM*,10
COc1cccc(CN(C)C(=O)/C=C/c2ccc(S(=O)(=O)N3CCCCCC3)cc2)c1,12µM*,-22%,?,-1,12µM*,-22
COc1cccc(NC(=O)CNC(=O)c2ccc([N+](=O)[O-])cc2)c1,38%,6%,0%,-5,3%,-4
CC(=O)Nc1ccc(C(=O)N/N=C/c2cc(Br)cc(Br)c2O)cc1,2.9µM*,-19%,/,-1,-36%[5.75 µM],6
CCc1ccccc1NC(=O)c1cnn2c(C(F)(F)F)cc(-c3ccc(OC)c(OC)c3)nc12,/,0%,/,/,/,/
COc1ccc(OC)c(C2CC(=O)N3CN(c4ccccc4F)CSC3=C2C#N)c1 (centres undefined),?,16µM*,-29%,7,/,39
CCN1CCN(CCC(=O)Nc2ccccc2)CC1,13µM*,2%,21%,2,70%,15
CCC(CC)C(=O)Nc1ccc(Sc2ccc([N+](=O)[O-])cc2)cc1,?,3%,-3%,6,7.4µM*,-4
O=C(CSc1nnc(CNC(=O)c2c(F)cccc2Cl)o1)Nc1cccc(F)c1,/,-1%,/,/,/,/
O=C(CSc1nc2ccccc2n1S(=O)(=O)c1ccccc1)N1CCCC1,?,-1%,1%,13*,55%,48*
Cc1ccc(C)c(NC(=O)N2CCN3CCCCC3C2)c1 (centres undefined),/,-1%,/,/,/,/
C=CCNC(=S)N1CCN(c2cccc(C(F)(F)F)c2)CC1,?,-7%,-19%,46*,8%,-19
S=C1NC2(CCCCC2)Nc2ccccc21,17%,0%,7%,16*,-17%,33
COc1ccc(CNC(=O)c2ccc(S(=O)(=O)N3CCOCC3)cc2)cc1,?,0%,/,/,-25%,/
Cc1cc(C)cc(NC(=O)CN(C)S(=O)(=O)c2ccc3c(c2)CCC(=O)N3)c1,/,-1%,/,/,/,/
O=C(c1cc2ccccc2oc1=O)N1CCN(c2ncccn2)CC1,-56%,-5%,-4%,34*,/,86*

# Source: PubChem BioAssay (National Center for Advancing Translational Sciences (NCATS))
